Laboratory results from PubChem BioAssay AID620 (Sanford-Burnham Center for Chemical Genomics, 2007).
Among all 87,000 compounds or so, about 360 (0.41%) were called active. The entries come from a sample that favours actives as a whole. Unmarked numbers belong to inactive results. Rule as the data show it: active = cytotoxicity above about 50%; inactive = the rest.

Test: HT1080 cell viability loss – fluorescence readout (AID 620);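 also: cells exposed to compound overnight then 4 h with Alamar Blue; 0% = vehicle DMSO and 100% = killing control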
Conditions: at 10 µM, hits give high values
With `CNC(=O)[C@@]1(C)C=C[C@@H](Cc2ccccc2)N1C(=O)OC` the cytotoxicity was -1%. `Cc1ccc(N=Nc2c(C)[nH][nH]c2=O)c(C)c1` showed a cytotoxicity of 1.8%. `CC(=O)Nc1ccc2nc(-c3ccccn3)[nH]c2c1` showed a cytotoxicity of 7.2%. With `Cn1c2ccccc2c2cc(C(=O)O)ccc21` the cytotoxicity was 6.9%. In the case of `Cc1ccc(Oc2ccc(S(=O)(=O)N3CCOCC3)cc2C(N)=O)c(-n2nc3ccccc3n2)c1`, the cytotoxicity is reported as 53.4% (active). With `CCSc1nnc(NC(=O)c2cccc(OCc3c(C)noc3C)c2)s1` the cytotoxicity was -11.1%. In the case of `COc1cccc(N2CCN(c3ncnc4c3[nH]c3ccc(F)cc34)CC2C)c1` (stereo not drawn), the cytotoxicity is reported as 54.2% (active). For `Cc1ccc(N2CCN(S(=O)(=O)c3ccc(F)cc3)CC2)c(C)c1`, the cytotoxicity was -3.9%. `COc1cccc2sc(Nc3nnc(-c4ccccc4Cl)o3)nc12` showed a cytotoxicity of -3.2%. With `N#CC1=C2C=CC=CN2CC1=O` the cytotoxicity was -0.7%. `COc1cc(C(=O)N2CCN(C(=O)c3ccccc3)CC2)cc(OC)c1OC` gave a cytotoxicity of -2.8%. `CC(=O)c1cn(CC(=O)Nc2ccccc2C)c2ccccc12` showed a cytotoxicity of -1.9%. In the case of `CS(=O)(=O)N(CC(=O)N1CCCCC1)c1sc2c(c1C#N)CCCC2`, the cytotoxicity is reported as 15.6%. For `CC(=O)OC(Cn1ccnc1)c1ccccc1` (stereo not drawn), the cytotoxicity was 7.8%. For `COc1ccc(CCNC(=O)CSc2nnnn2-c2ccccc2OC)cc1OC`, the cytotoxicity was 1%. `CC1C(=O)CCN(C(C)C)C1C` (stereo not drawn) gave a cytotoxicity of -13.7%. With `O=c1nc(N2CCOCC2)ccn1Cc1ccc(Br)cc1` the cytotoxicity was -6.8%. `COc1cc(C)nc(N2CCCC(C(=O)NC3CCC(C)CC3)C2)n1` (stereo not drawn) showed a cytotoxicity of -9.4%. For `CN(C)CCCN1c2ccccc2Sc2ccc(C(F)(F)F)cc21`, the cytotoxicity was 54% (active). `O=C(NCc1cccs1)c1noc2c1CCCCC2` showed a cytotoxicity of -0.7%. For `CCn1ncc(Br)c1C(=O)Nc1ccc(F)cc1F`, the cytotoxicity was 2.8%. `COc1ccc(S(=O)(=O)N2CCN(S(=O)(=O)c3ccc4c(c3)OCCO4)CC2)cc1` showed a cytotoxicity of 2.3%. Compound `Cc1nc(CSc2nc3[nH]ncc3c(=O)n2-c2ccccc2)cs1` has a cytotoxicity of -1.5%. In the case of `CSC1=Nc2sc3c(c2C2=NCCN12)CCCC3`, the cytotoxicity is reported as 7.2%. For `Cc1cc(C)cc(C(=O)N2CC(=O)Nc3ccccc32)c1`, the cytotoxicity was 63.6% (active). `CCOc1cccc(N2C(=O)CC(N3CCC(C(N)=O)(N4CCCCC4)CC3)C2=O)c1` (stereo not drawn) gave a cytotoxicity of -6.9%. `Cc1c(C(=O)OC2CCC(C)CC2)[nH]c2c1C(=O)CCC2` (stereo not drawn) showed a cytotoxicity of 0.6%. For `Cc1cccc2cc(C#N)c(SCC(=O)N3CC(=O)Nc4ccccc43)nc12`, the cytotoxicity was 62.5% (active). For `Cc1cc(=O)oc(C)c1C(=O)N1CCN(c2ccc(F)cc2)CC1`, the cytotoxicity was 5.9%. `O=C(NCc1ccco1)C1CCC(CNS(=O)(=O)c2cccc3cccnc23)CC1` (stereo not drawn) showed a cytotoxicity of -8.6%. In the case of `O=C1CC(c2ccc3c(c2)OCO3)c2cc3c(cc2N1)OCCO3` (stereo not drawn), the cytotoxicity is reported as 8.1%. For `CN(C)c1ccc(-c2nn3c(-c4ccc(Cl)cc4)nnc3s2)cc1`, the cytotoxicity was -10.2%. `Cc1c(C(=O)NC2CCCCC2)oc2c1C(=O)CC(C)(C)C2` showed a cytotoxicity of -3.7%. In the case of `Cc1ccnc(NS(=O)(=O)c2ccc(Oc3ccccc3)cc2)c1`, the cytotoxicity is reported as 7.3%. In the case of `CCOc1ccccc1OCCCC(=O)Nc1ccc(OC)nc1`, the cytotoxicity is reported as 2.4%. In the case of `CCCCOC(=O)c1ccc(NC(=O)CSc2nncn2C)cc1`, the cytotoxicity is reported as 61.2% (active). For `COc1ccccc1NC(=O)c1oc2ccccc2c1NC(=O)c1cc(OC)c(OC)c(OC)c1`, the cytotoxicity was 50% (active). In the case of `COC(=O)c1cc2ccsc2n1Cc1cc(=O)n2ccccc2n1`, the cytotoxicity is reported as 60.2% (active). Compound `CCn1c(=O)n(CC)c2cc(S(=O)(=O)N3CCC(c4ccccc4)CC3)ccc21` has a cytotoxicity of -6.5%. `c1ccc(OCCOCCN2CCOCC2)cc1` gave a cytotoxicity of -2.8%. In the case of `CCOC(=O)c1c(C)sc2c1N(C(=O)CCl)c1cc(Cl)ccc1S2`, the cytotoxicity is reported as 87.2% (active). Work on `Cc1cccc(NS(=O)(=O)c2cccc3cccnc23)n1` yielded a cytotoxicity of 9%. In the case of `CC(=O)c1ccc(Oc2cc(C)nc(NCc3ccccc3)n2)cc1`, the cytotoxicity is reported as -1%. In the case of `Cc1oc2c(c1C(=O)c1ccccc1)C(=O)C(=O)c1ccccc1-2`, the cytotoxicity is reported as 107% (active). `CC12CCC(C(=O)N3CCCCC3)(CC1=O)C2(C)C` (stereo not drawn) gave a cytotoxicity of -0.3%. In the case of `Cc1ccc(-c2noc(CCC(=O)NCc3ccco3)n2)cc1`, the cytotoxicity is reported as 64% (active). `Cc1ccc(SC(C)C(=O)Nc2ccncc2)cc1` (stereo not drawn) showed a cytotoxicity of -1.4%. `CCCCn1c(SCC(=O)N2CCC(C)CC2)nc2cc(S(N)(=O)=O)ccc21` showed a cytotoxicity of 27.9%. Compound `COc1ccc(C(=O)Oc2ccc(/C=N/O)cc2)cc1` has a cytotoxicity of 2.6%. `COc1ccccc1-c1cc(C(F)(F)F)nc(S(=O)(=O)CCCC(=O)O)n1` showed a cytotoxicity of -3.7%. Compound `COCCn1nnnc1C(c1ccc2ncccc2c1)N1CCN(c2ccccc2F)CC1` (stereo not drawn) has a cytotoxicity of -18.9%. `CCCCNC(=O)c1cc2c(=O)n3cccc(C)c3nc2n(Cc2ccccc2)c1=N` gave a cytotoxicity of 19.2%. With `Nc1[nH]c(=S)[nH]c(=O)c1-c1ccccc1` the cytotoxicity was -5%. With `Cc1cc(C)c2c(N)c(C(=O)NCc3ccco3)sc2n1` the cytotoxicity was 10.7%. With `CCn1c(=O)n(CC)c2cc(S(=O)(=O)N3CCc4ccccc43)ccc21` the cytotoxicity was 71.3% (active). For `COn1c(=O)c(-c2cccs2)[n+]([O-])c2ccccc21`, the cytotoxicity was -15.3%. `CC(C)(C)NC(=O)c1ccccc1-c1nc(-c2ccccc2Cl)no1` gave a cytotoxicity of -5.2%. `O=C(COc1ccccc1)NCC(c1cccs1)N1CCOCC1` (stereo not drawn) gave a cytotoxicity of -8.1%. In the case of `Cc1nnc(Sc2nc(Sc3nnc(C)s3)nc(N3CCN(C)CC3)n2)s1`, the cytotoxicity is reported as 59.7% (active). Compound `CCCCCCSC1=C(C#N)C(c2ccc(C)o2)CC(=O)N1` (stereo not drawn) has a cytotoxicity of 29.7%. `CCCCCCSc1cc(C)nc2ncnn12` gave a cytotoxicity of -4.5%. `CCN(CC)S(=O)(=O)c1cccc(-c2nnc(SCC(=O)NC3CCCC3)n2N)c1` showed a cytotoxicity of -9.2%. For `O=C(NC1CCN(C(=O)N2c3ccccc3Sc3ccccc32)CC1)c1ccco1`, the cytotoxicity was 3.2%. Work on `NC(=O)Nc1ccc(Oc2c(F)c(F)c(F)c(F)c2F)cc1` yielded a cytotoxicity of 6%. Compound `O=C1C(=O)c2ccc(-c3ccccc3)cc2-c2ccccc21` has a cytotoxicity of 47.5%. Compound `CCSc1nnc(NC(=O)c2ccccn2)s1` has a cytotoxicity of -11%. `COc1ccc(OC)c(NS(=O)(=O)c2ccc3c(c2)n(C)c(=O)n3C)c1` showed a cytotoxicity of -7.2%. Work on `COc1ccc(C2=NOC(C(=O)NC(C)C)C2)cc1` (stereo not drawn) yielded a cytotoxicity of -5.6%. For `Cc1ccc(-n2c(-c3ccc(Br)cc3)c[n+]3c2CCc2ccc4cccnc4c2-3)cc1`, the cytotoxicity was 63.8% (active). Compound `O=C(CSc1nnc(COc2ccc(F)cc2)o1)N1c2ccccc2CCc2ccccc21` has a cytotoxicity of -8%. `CCOC(=O)C1Cc2ccccc2CN1` (stereo not drawn) gave a cytotoxicity of -7.6%. `CCc1ccc2c(c1)[C@]1(C(=O)N2)[C@@H]2C(=O)N(Cc3ccccc3)C(=O)[C@@H]2[C@@H]2CCCN21` showed a cytotoxicity of -2.5%. For `CCN(CC)c1ccc2c(c1)OC(N)=C(C#N)C2c1cccnc1` (stereo not drawn), the cytotoxicity was 67.5% (active). With `CCOc1ccccc1-n1c(SCC(N)=O)nnc1-c1cccnc1` the cytotoxicity was 7.9%. Compound `COc1ccc(CNC(=O)C2CC(c3ccc(OC)cc3)=NO2)cc1` (stereo not drawn) has a cytotoxicity of -0.6%. For `CCc1ccc2nc(SCC(=O)N3CC(=O)Nc4ccccc43)c(C#N)cc2c1`, the cytotoxicity was -5.8%. With `O=C1CN(C(=O)c2ccccc2)c2ccccc2N1` the cytotoxicity was 1.9%. For `Oc1c(CN2CCOCC2)cc(COCc2ccccc2)c2cccnc12`, the cytotoxicity was 20.5%. `CC(C(=O)OCc1nnc(-c2ccccc2)o1)N1C(=O)c2ccccc2C1=O` (stereo not drawn) showed a cytotoxicity of 4.5%. Work on `CCN1C(=O)/C(=C2\C=Cc3ccccc3N2CC)OC1=S` yielded a cytotoxicity of 5.1%. With `COc1ccc(C2=Nn3c(nnc3-c3ccccc3OC)SC2)cc1OC` the cytotoxicity was 56.1% (active). With `CC1=C(C)/C(=N\OS(=O)(=O)c2ccccc2)C=CC1=O` the cytotoxicity was 70.2% (active). `CN(C)S(=O)(=O)c1ccc(S(=O)(=O)N(Cc2ccco2)Cc2ccccc2Cl)cc1` showed a cytotoxicity of -1.9%. For `CCOc1ccc(N2C(=O)CSC23CCCCC3)cc1`, the cytotoxicity was -10.8%. `Cc1cccc(Nc2nn3c(=O)c4ccccc4nc3s2)c1` gave a cytotoxicity of 6.1%. `CCCCCCn1c2c(c(=N)c3c1CCC3)CCC2` gave a cytotoxicity of 12.4%. `Cc1ccc(NC(=O)CN(C)c2ccc(S(=O)(=O)N3CCN(C)CC3)cn2)cc1` gave a cytotoxicity of -4.8%. In the case of `COc1ccccc1NC(=O)c1oc2ccccc2c1NC(=O)c1ccco1`, the cytotoxicity is reported as 0.3%. In the case of `Cn1c(=NC(=O)CCl)sc2ccccc21`, the cytotoxicity is reported as 98.2% (active). In the case of `CCc1cc(=O)oc2cc(OCC(=O)N(CC)CC)c(Cl)cc12`, the cytotoxicity is reported as 2.2%. Work on `COc1cccc(-n2c(Cc3cc(=O)[nH]c(=O)[nH]3)nnc2SCC(=O)N2CCCC2)c1` yielded a cytotoxicity of 3.9%. Compound `Cc1cccc(N2CCN(C(=O)c3ccncc3)CC2)c1C` has a cytotoxicity of 21.3%. With `CCOc1ccc(-c2cnc(SCC(N)=O)nc2N)cc1` the cytotoxicity was 3.8%. In the case of `CCn1c(-c2ccco2)nc2ccccc21`, the cytotoxicity is reported as 6.1%. Compound `CCOc1ccc(-c2cc(C(=O)O)c3ccccc3n2)cc1` has a cytotoxicity of 23.3%. Compound `COc1ccc(-n2nnnc2SCC(=O)NCCc2ccc(OC)c(OC)c2)cc1` has a cytotoxicity of -21.1%. Compound `COc1cccc(C2CC(=O)Nc3cc4c(cc32)OCCO4)c1OC(C)C` (stereo not drawn) has a cytotoxicity of 0.6%. For `O=C(Nc1ccc(N2CCOCC2)c(Cl)c1)c1ccc(F)cc1`, the cytotoxicity was 56.2% (active).
